This is one part of a sample in which hits are shown more often than they occur.
RMI-FANCM inh: blocks RMI1/RMI2 complex binding to FANCM MM2 peptide | 70,000 compounds, 0.58% hits | FP signal (polarization) at 33 µM | AID 1159607 | Fluorescence polarization, RMI core complex with F-MM2 peptide; active compounds read low; in the data active = FP signal below about 40
Hits are given with their value; i = inactive.

SMILES | RMI-FANCM inh
O=S(=O)(Nc1nc2c(Cl)cccc2s1)c1ccc(Cl)cc1 | i
Cc1ccc2oc(C(=O)NCc3cccs3)cc2n1 | i
O=C(NC(=S)N1CCN(c2ccc(F)cc2)CC1)c1ccccc1 | i
COc1ccc(NC(=O)Cc2csc(Nc3ccc(S(C)(=O)=O)cc3)n2)c(OC)c1 | i
CCn1cccc(-c2nnc(SCC(=O)Nc3ccc(C(N)=O)cc3)n2C)c1=O | i
CC(=O)Nc1ccc(OC(F)(F)F)cc1 | i
Fc1ccc(N=Cc2ccc3c(c2)OCO3)cc1 | i
Cc1cc(C)c(NC(=O)Cc2cc(=O)[nH]c(SCc3ccc(F)cc3)n2)c(C)c1 | i
O=C1CC2(CCN(S(=O)(=O)c3ccc([N+](=O)[O-])cc3)CC2)Oc2ccccc21 | i
N#CC(C#N)=C1SC=C(c2ccc(Cl)cc2)S1 | i
O=C(O)c1cc(O)ccc1O | i
CCN(CC)CCN(C(=O)c1ccc(S(=O)(=O)N(CC)c2ccccc2)cc1)c1nc2cc3c(cc2s1)OCCO3 | 40
Cc1ccc(C)c(S(=O)(=O)N=C2C=C(SCC(=O)O)C(=O)c3ccccc32)c1 | i
COc1cccc(CNC(=O)Cn2nc(-c3ccc(F)cc3)ccc2=O)c1 | i
O=C(CSc1nnc2n1CCN2c1ccc(F)cc1)NCc1ccccc1Cl | i
O=c1oc2c(Cl)cc(Cl)cc2cc1-c1nc2ccccc2[nH]1 | 40
CCC(=O)Oc1ccc(N2C(=O)c3ccccc3C2=O)cc1 | 31
Cc1cccc(NC(=O)NCCS(=O)(=O)c2c(C)n(Cc3ccc(F)cc3)c3ccccc23)c1 | i
COc1ccc(Oc2ccc([N+](=O)[O-])c3nonc23)cc1 | 4
Cc1cc(=O)[nH]c(-n2nc(C)c(CCC(=O)O)c2C)n1 | i
CCc1nnc(NC(=O)CCN2C(=O)/C(=C\c3ccco3)SC2=S)s1 | i
O=C(c1ccccc1)c1cn(Cc2ccccc2)c2cc3c(cc2c1=O)OCCO3 | i
O=C(Nc1cccc(C(F)(F)F)c1)c1ccc([N+](=O)[O-])o1 | i
O=C(Nc1cccc(Cl)c1)c1ccc(Br)o1 | i
C[N+](C)(C)CCSSCC[N+](C)(C)C | i
SMILES | RMI-FANCM inh
O=C(Cc1ccc(F)cc1)N1CCCC(c2nnc(-c3ccc4c(c3)OCO4)o2)C1 (configuration not stated) | i
Cc1ccc2oc3nc(N)c(C#N)cc3c(=O)c2c1 | 5
Cc1cccc(Oc2nc3ccccn3c(=O)c2/C=C(\C#N)c2nc3ccccc3s2)c1 | 0
O=C(Nc1nc2c(s1)CCc1ccccc1-2)c1nc2ccccc2s1 | i
O=C(CCCn1nc(-c2ccco2)ccc1=O)Nc1ccc(F)c(Cl)c1 | i
C=CCN1C(=O)C(C)(C)COc2ccc(NS(=O)(=O)c3ccc(OC)cc3C)cc21 | i
CSc1scc2c1/C(=N\OC(=O)Nc1ccccc1)CC(C)(C)C2 | i
COc1cccc(Cn2c(=O)n(CCCCC(=O)NCc3ccco3)c(=O)c3ccccc32)c1 | i
Cc1nn(-c2ccccc2)c(N2CCCCC2)c1/C=N\Nc1nc2ccccc2s1 | 8
c1ccc2c(c1)Nc1nc3ccccc3nc1N2 | -3
CCOC(=O)CNC(=O)c1cc([N+](=O)[O-])ccc1Oc1ccc(OC)cc1 | i
CC(C)COc1ccc(-c2nn(-c3ccccc3)cc2C#N)cc1 | i
CCCS(=O)(=O)N1CCCc2cc(NS(=O)(=O)CCc3ccc(OC)cc3)ccc21 | i
COc1ccc(-c2cc3ccc4c(c3oc2=O)CN(CC2CCCO2)CO4)cc1OC (configuration not stated) | i
Cc1ccc2oc(C(=O)NCCn3c(C)cc4ccccc43)cc2n1 | 26
CCOC(=O)c1c(N=Cc2ccc(N(CC)CC)cc2O)sc2c1CCCC2 | i
N#C/C(=C\c1cn[nH]c1-c1ccccc1)c1nc2ccccc2s1 | i
Cc1ccc2c(c1)Cc1c(nc(-c3ccccc3)nc1SCC(=O)Nc1cccc(C(=O)O)c1)O2 | 14
CNc1nn(CC(=O)Nc2ccc(C(C)C)cc2)c(N)c1-c1nc(-c2ccccc2C)no1 | i
O=C(O)c1c[nH]c(=O)c([N+](=O)[O-])c1 | i
O=C(c1ccc(Cl)cc1)N(Cc1cccnc1)Cc1cccnc1 | i
COc1ccc(C(CC(=O)NCc2ccccc2)Sc2n[nH]c(-c3ccc(F)cc3)n2)cc1 (configuration not stated) | i
O=C(CSc1nccc(-c2cccs2)n1)c1cc(-c2ccc(Cl)c(Cl)c2)no1 | 12
COc1ccc(-c2nc(SC(CC(=O)NCCc3ccccc3)c3cccs3)n[nH]2)cc1 (configuration not stated) | i
COc1cccc2cc(C(=O)Nc3nnc(-c4ccc(SC)cc4)o3)oc12 | 32
SMILES | RMI-FANCM inh
Cc1n[nH]c(C)c1CCC(=O)N/N=C\c1c(Cl)cccc1Cl | i
CCOc1ccc(-c2csc(N/N=C\c3ccc(OC)c(OC)c3)n2)cc1 | 16
CCN1CCCc2cc(CCNC(=O)c3ccc(OC)c(OC)c3)ccc21 | i
O=C(Cc1csc(Nc2cccc(Cl)c2)n1)N1CCN(c2ncccn2)CC1 | i
O=C(Nc1ccc2oc(=O)ccc2c1)c1ccc(F)cc1 | i
CN1CCCc2cc(CCNC(=O)c3ccccc3Cl)ccc21 | i
C/C(=N/NC(=S)NCC1CCCO1)c1cccs1 (configuration not stated) | i
COc1cccc(CNC(=O)CSc2ccc(NC(=O)c3ccc(C)cc3)nn2)c1 | i
O=C(Nc1ccc(Br)cc1F)NC1CC(=O)N(c2ccc3c(c2)OCCO3)C1 (configuration not stated) | i
COc1ccccc1C(C#N)N(C)C (configuration not stated) | i
CC(=O)c1ccn(S(=O)(=O)c2ccc(C)cc2)c1 | i
O=C(CCc1ccc(O)cc1)N/N=C\C=C\c1ccccc1 | i
O=C(CSc1ccc(NC(=O)c2ccccc2)nn1)Nc1ccc2c(c1)OCO2 | i
O=C(Nc1ccccn1)NC1CC(=O)N(c2ccc(Cl)cc2)C1 (configuration not stated) | i
CCN(Cc1ccccc1)C(=O)CCN1C(=O)/C(=C\c2ccco2)SC1=S | 22
COC(=O)c1ccc(OCC(O)CN2CCN(CCN3C(=O)c4cccc5cccc(c45)C3=O)CC2)cc1 (configuration not stated) | i
COC(=O)c1n[nH]n(Cc2ccc(Cl)cc2)c1=O | i
Fc1ccc2nc(NCc3cccnc3)sc2c1 | i
CCOC(=O)Cn1cnc2c(oc3nc(-c4ccccc4)cc(-c4ccccc4)c32)c1=O | i
CCOC(=O)c1sc(NC(=O)c2ccnn2C)c(C(=O)OCC)c1C | i
Cc1ccsc1C1C2=C(CCCC2=O)Nc2c1c(=O)n(C)c(=O)n2C (configuration not stated) | i
N#C/C(=N/Nc1ccccc1Cl)S(=O)(=O)c1ccc(Cl)cc1 | i
O=C(/C=C\c1ccc2c(c1)OCO2)NCCn1ncc2c(=O)n(Cc3cccc([N+](=O)[O-])c3)cnc21 | i
CNC(=O)Cc1ccc(-n2c(=O)c3ccccc3n(CC(=O)Nc3ccc(C)cc3Cl)c2=O)cc1 | i
O=Cc1c(-c2ccccc2)nc2sccn12 | i
Oc1c(Cl)cc(Cl)cc1/C=N\NCCc1ccccn1 | i
O=C(CCc1nc2sc3c(c2c(=O)[nH]1)CCCCC3)N1CCN(Cc2ccc3c(c2)OCO3)CC1 | 28
NC(=O)C1CCN(C(=O)CCc2nc3sc4c(c3c(=O)[nH]2)CCCCC4)CC1 | i
NC(=O)CSc1nnc2scc(-c3ccccc3)n12 | i
